Experimental findings from PubChem BioAssay (NCI) are described below.

Compounds without any hit were thinned out: in the full panel of roughly 79,000, 15% have a hit. A number with no mark means an inactive call. Calls of active or inactive are those of the source. Cut-off read from the data, not from the text of the source: active = growth inhibition above about 70%; inactive = the rest.

Test [1] can be described thus: NCI Yeast Anticancer Drug Screen. Data for the rad50 strain (AID 155).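 Note: 0% = growth of vehicle-only cultures of the same strain.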 The conditions noted are these: S. cerevisiae rad50 strain growth inhibition, stronger effect = higher value. An outline of the steps:
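Compounds were tested on a yeast strain with an engineered DNA damage repair alteration; the reported value is growth inhibition normalised to vehicle treatment.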

The nature of test [2]: NCI Yeast Anticancer Drug Screen. Data for the mec2-1 strain (AID 157). The conditions noted are these: S. cerevisiae mec2-1 strain, stronger effect = higher value. An outline of the steps: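 Using mec2-1 yeast: add compound, measure growth, express inhibition versus vehicle-treated cultures.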
A short description of test [3]: NCI Yeast Anticancer Drug Screen. Data for the sgs1 mgt1 strain (AID 161).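 Note: 0% = growth of cultures given vehicle only.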 The conditions noted are these: S. cerevisiae sgs1 mgt1 strain, stronger effect = higher value. The method in brief:
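This yeast growth screen uses a strain with defined DNA-repair lesions; compound-treated growth is compared with vehicle-treated growth.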

A short description of test [4]: NCI Yeast Anticancer Drug Screen. Data for the cln2 rad14 strain (AID 165).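 Note: 0% = growth equal to vehicle treated cultures.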 The conditions noted are these: S. cerevisiae cln2 rad14 strain, stronger effect = higher value. An outline of the steps: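 Yeast strain cln2 rad14, bearing defects in cell cycle control and DNA repair, serves as the test system; values reflect growth inhibition compared with vehicle.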
The nature of test [5]: NCI Yeast Anticancer Drug Screen. Data for the bub3 strain (AID 167). The conditions noted are these: S. cerevisiae bub3 mutant strain, stronger effect = higher value. An outline of the steps: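 Growth of a checkpoint-deficient yeast mutant is measured after compound exposure. Values represent inhibition relative to vehicle.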
Test [6] in a line: NCI Yeast Anticancer Drug Screen. Data for the mlh1 rad18 strain (AID 175). The conditions noted are these: S. cerevisiae mlh1 rad18 strain growth inhibition, stronger effect = higher value. An outline of the steps:
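Steps: expose repair-defective yeast to compound; measure growth; express inhibition against vehicle-treated controls.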

[7] abbreviates: at 5.0 µM (retest, dose inferred, filed as 0.5).
The mark [8] stands for this setting: at 50.0 µM (retest, dose inferred, filed as 5.0).

Regarding `O=C(O)c1c(Br)c(Br)c(Br)c(Br)c1-c1c2ccc(=O)cc-2oc2cc(O)ccc12`, the growth inhibition was 94% (active) in test [1] (setting [7]); 93% (active) in test [1] (setting [8]); 84.1% (active) in test [1] (at 50.0 µM); 95% (active) in test [2] (setting [7]); 96% (active) in test [2] (setting [8]); 88.7% (active) in test [2] (at 50.0 µM). The growth inhibition was 87% (active) in test [3] (setting [7]); 96% (active) in test [3] (setting [8]); 87.1% (active) in test [3] (at 50.0 µM); 88% (active) in test [4] (setting [7]); 95% (active) in test [4] (setting [8]); 87.8% (active) in test [4] (at 50.0 µM). Further, the growth inhibition in test [5] (setting [7]) was 91% (active); in test [5] (setting [8]) it was 95% (active); in test [5] (at 50.0 µM) it was 85.8% (active); in test [6] (setting [7]), 94% (active); in test [6] (setting [8]) it was 92% (active); in test [6] (at 50.0 µM), 83.5% (active).

As to `CN(C)c1cc[c]([Sn]([c]2ccc(N(C)C)cc2)([c]2ccc(N(C)C)cc2)[c]2ccc(N(C)C)cc2)cc1`, the growth inhibition in test [1] (setting [7]) is 0%; in test [1] (setting [8]), 0%; in test [1] (at 50.0 µM), 72.5% (active); in test [2] (setting [7]) it was 4%; in test [2] (setting [8]), 4%; in test [2] (at 50.0 µM) it was 34.1%. The growth inhibition in test [3] (setting [7]) was -9%; in test [3] (setting [8]), -9%; in test [3] (at 50.0 µM) it was 37%; in test [4] (setting [7]) it was -12%; in test [4] (setting [8]), -12%; in test [4] (at 50.0 µM) it was 34.4%. Besides, the growth inhibition was -12% in test [5] (setting [7]); -12% in test [5] (setting [8]); 49.4% in test [5] (at 50.0 µM); -18% in test [6] (setting [7]); -18% in test [6] (setting [8]); 78.8% (active) in test [6] (at 50.0 µM).

As for `CCOC(=O)C(CC)(CCc1ccccc1[N+](=O)[O-])C(=O)OCC`, the growth inhibition in test [1] (setting [7]) is 8%; in test [1] (setting [8]) it was -24%; in test [1] (at 50.0 µM), 61.2%; in test [2] (setting [7]), -3%; in test [2] (setting [8]) it was -2%; in test [2] (at 50.0 µM) it was -6.6%. For the same compound, the growth inhibition in test [3] (setting [7]) was 9%; in test [3] (setting [8]), 37%; in test [3] (at 50.0 µM), 39.2%; in test [4] (setting [7]), 0%; in test [4] (setting [8]), -17%; in test [4] (at 50.0 µM), -18.1%. Also, the growth inhibition was 6% in test [5] (setting [7]); 24% in test [5] (setting [8]); 75.9% (active) in test [5] (at 50.0 µM); 17% in test [6] (setting [7]); 13% in test [6] (setting [8]); 60.9% in test [6] (at 50.0 µM).

Turning to `N#CC(Cc1ccc(CC(C#N)(c2ccccc2)c2ccccn2)cc1)(c1ccccc1)c1ccccn1` (configuration not stated), the growth inhibition is -1% in test [1] (setting [7]); 3% in test [1] (setting [8]); 20.9% in test [1] (at 50.0 µM); -2% in test [2] (setting [7]); 3% in test [2] (setting [8]); 34.5% in test [2] (at 50.0 µM). Also, the growth inhibition in test [3] (setting [7]) is -4%; in test [3] (setting [8]), -1%; in test [3] (at 50.0 µM), 10.9%; in test [4] (setting [7]), -6%; in test [4] (setting [8]), 1%; in test [4] (at 50.0 µM), 2.75%. Moreover, the growth inhibition in test [5] (setting [7]) is -2%; in test [5] (setting [8]), -8%; in test [5] (at 50.0 µM) it was 35.4%; in test [6] (setting [7]), -2%; in test [6] (setting [8]), 2%; in test [6] (at 50.0 µM), 14.8%.

Take `CC(=O)N(C)c1cc(NCc2ccccc2)ccc1OCc1ccccc1`: the growth inhibition in test [1] (setting [7]) was 1%; in test [1] (setting [8]), 96% (active); in test [1] (at 50.0 µM) it was 98.1% (active); in test [2] (setting [7]), 12%; in test [2] (setting [8]) it was 95% (active); in test [2] (at 50.0 µM), 97.8% (active). For the same compound, the growth inhibition in test [3] (setting [7]) was 2%; in test [3] (setting [8]), 96% (active); in test [3] (at 50.0 µM), 97.7% (active); in test [4] (setting [7]), -60%; in test [4] (setting [8]) it was 24%; in test [4] (at 50.0 µM), 79.8% (active). Moreover, the growth inhibition in test [5] (setting [7]) is -7%; in test [5] (setting [8]), -65%; in test [5] (at 50.0 µM), 95.7% (active); in test [6] (setting [7]), -1%; in test [6] (setting [8]), 96% (active); in test [6] (at 50.0 µM) it was 98.3% (active).

For `Cc1cc(Cl)cc2c1OCN(C)C2`, the growth inhibition in test [1] (setting [7]) is 0%; in test [1] (setting [8]), 93% (active); in test [1] (at 50.0 µM), 99% (active); in test [2] (setting [7]), 1%; in test [2] (setting [8]), 96% (active); in test [2] (at 50.0 µM), 99.2% (active). The growth inhibition in test [3] (setting [7]) was 1%; in test [3] (setting [8]), 97% (active); in test [3] (at 50.0 µM) it was 98.8% (active); in test [4] (setting [7]) it was -6%; in test [4] (setting [8]), 96% (active); in test [4] (at 50.0 µM) it was 99.3% (active). Also, the growth inhibition was -5% in test [5] (setting [7]); 94% (active) in test [5] (setting [8]); 99% (active) in test [5] (at 50.0 µM); 0% in test [6] (setting [7]); 94% (active) in test [6] (setting [8]); 99.5% (active) in test [6] (at 50.0 µM).

On to `CN(C)c1ccc(C=Nc2cnc3ccccc3c2)cc1`, for which the growth inhibition in test [1] (setting [7]) is -10%; in test [1] (setting [8]), 10%; in test [1] (at 50.0 µM) it was -54.4%; in test [2] (setting [7]), -5%; in test [2] (setting [8]) it was -13%; in test [2] (at 50.0 µM), -14.3%. The growth inhibition in test [3] (setting [7]) is -4%; in test [3] (setting [8]) it was -1%; in test [3] (at 50.0 µM), -3.05%; in test [4] (setting [7]), -32%; in test [4] (setting [8]), -14%; in test [4] (at 50.0 µM), -43.7%. Besides, the growth inhibition in test [5] (setting [7]) is 2%; in test [5] (setting [8]), 5%; in test [5] (at 50.0 µM), -3.65%; in test [6] (setting [7]), 0%; in test [6] (setting [8]), 10%; in test [6] (at 50.0 µM), -6.35%.

`O=C(O)Cc1ccc2c3c(cccc13)CC2`: the growth inhibition was 44% in test [1] (setting [7]); 90% (active) in test [1] (setting [8]); 88.1% (active) in test [1] (at 50.0 µM); 12% in test [2] (setting [7]); 94% (active) in test [2] (setting [8]); 91.8% (active) in test [2] (at 50.0 µM). Besides, the growth inhibition is 20% in test [3] (setting [7]); 78% (active) in test [3] (setting [8]); 91.2% (active) in test [3] (at 50.0 µM); 23% in test [4] (setting [7]); 77% (active) in test [4] (setting [8]); 90.2% (active) in test [4] (at 50.0 µM). For the same compound, the growth inhibition in test [5] (setting [7]) is 16%; in test [5] (setting [8]) it was 86% (active); in test [5] (at 50.0 µM), 92.2% (active); in test [6] (setting [7]), 27%; in test [6] (setting [8]), 91% (active); in test [6] (at 50.0 µM) it was 92.8% (active).

For `O=C1Nc2ccc([N+](=O)[O-])c3c([N+](=O)[O-])ccc1c23`, the growth inhibition in test [1] (setting [7]) was 4%; in test [1] (setting [8]), 82% (active); in test [1] (at 50.0 µM), 79% (active); in test [2] (setting [7]) it was 11%; in test [2] (setting [8]) it was 81% (active); in test [2] (at 50.0 µM), 47.4%. In addition, the growth inhibition in test [3] (setting [7]) is 3%; in test [3] (setting [8]), 88% (active); in test [3] (at 50.0 µM), 57.5%; in test [4] (setting [7]), 0%; in test [4] (setting [8]), 39%; in test [4] (at 50.0 µM), 69.8%. Further, the growth inhibition is 2% in test [5] (setting [7]); 70% (active) in test [5] (setting [8]); 34.2% in test [5] (at 50.0 µM); 47% in test [6] (setting [7]); 94% (active) in test [6] (setting [8]); 90.7% (active) in test [6] (at 50.0 µM).
